Results taken from PubChem BioAssay AID602429 (Sanford-Burnham Center for Chemical Genomics, 2012).
The campaign covered roughly 360,000 compounds. About 1,200 (0.33%) were called active. Cut-off read from the data, not from the text of the source: active = inhibition above about 37%; inactive = the rest. The full list was thinned out, with actives kept by preference.

Target: Small ubiquitin-related modifier 1 (Homo sapiens) (UniProt P63165)
Assay: modulators of SUMO1 protein-protein interactions, primary screen, biochemical, uHTS (AID 602429)
Conditions: SUMO1 binding to a labelled peptide, TR-FRET, 1 h; at 20 µM; stronger effect = higher value

Small ubiquitin-related modifier 1 (Homo sapiens), sequence (P63165 whole entry, looked up): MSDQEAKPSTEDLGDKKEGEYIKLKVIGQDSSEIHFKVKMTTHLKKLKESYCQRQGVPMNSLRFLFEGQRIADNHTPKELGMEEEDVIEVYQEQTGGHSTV

| Structure (SMILES) | inhibition |
| --- | --- |
| CCCc1nn(C)c2c(=O)[nH]c(-c3cc(S(N)(=O)=O)ccc3OCC)nc12 | 3.1% (inactive) |
| O=C(Nc1ccc(N2CCN(C(=O)c3cccs3)CC2)cc1)c1cccnc1Cl | -1.91% (inactive) |
| O=C(Nc1cccnc1)c1cc2cc(Br)ccc2oc1=O | 79% (active) |
| Cc1cc(C)c(-c2csc(NC(=O)CCCc3nc4ccccc4c(=O)[nH]3)n2)c(C)c1 | 0.192% (inactive) |
| COc1cccc2c1C(=O)c1c(O)c3c(c(O)c1C2=O)CC(O)(C(C)=NNC(=O)c1ccc(Cl)c(Cl)c1)CC3OC1CC(N)C(O)C(C)O1 (stereo unspecified) | 111% (active) |
| Cc1ccc(NC(=O)c2oc(=O)c3ccccc3c2-c2ccccc2)c(C)c1 | 3.85% (inactive) |
| O=C(N/N=C/c1ccco1)c1ccc(C(=O)N/N=C/c2ccco2)o1 | 36.6% (active) |
| Cc1nc([N+](=O)[O-])c(NCCCO)n1Cc1ccccc1 | -1.9% (inactive) |
| CCCNC(=O)C1(C)CCN(C(=O)c2cc(F)ccc2C)C1 (stereo unspecified) | -2.78% (inactive) |
| CCN1C(=NCCc2cccnc2)N[C@@H](c2ccccc2)[C@H](C(=O)OC)[C@H]1C | -3.87% (inactive) |
| COc1ccc(C(=O)NC2(C(F)(F)F)NC(=O)N(CCCc3ccccc3)C2=O)c(OC)c1OC (stereo unspecified) | 7.81% (inactive) |
| C[C@H]([C@@H](O)[C@@H](O)[C@@H](C)C(C)(C)C)[C@H]1CC[C@H]2C3CC[C@H]4C[C@H](OS(=O)(=O)O)[C@@H](OS(=O)(=O)O)C[C@]4(C)[C@H]3CC[C@]12C (stereo partly specified) | 57.1% (active) |
| O=C(Nc1ccccc1Cc1ccccc1)c1ccc2c(c1)SC1=NS(=O)(=O)CCN12 | 28.2% (inactive) |
| COc1ccc(CCNC(=O)C(=O)Nc2ccc3nc4n(c(=O)c3c2)CCCCC4)cc1OC | -4.72% (inactive) |
| CCN(CC(=O)N1CCCC1)S(=O)(=O)c1ccc(F)cc1 | 0.769% (inactive) |
| CCCNC(=O)c1cc(C2CCCN(C(=O)c3ccc4c(c3)CCO4)C2)on1 (stereo unspecified) | -2.48% (inactive) |
| CC(=O)c1c(OCC(=O)N(C)C2CCCCC2)ccc2c(C)cc(=O)oc12 | 0.393% (inactive) |
| O=C(Cn1cnc2ccccc21)N/N=C/c1ccco1 | -6.39% (inactive) |
| COc1cc(C2C3C(=O)N(c4ccccc4)C(=O)C3ON2c2ccccc2)ccc1O (stereo unspecified) | 5.72% (inactive) |
| O=C(Nc1cc2c3c(c1)C1CCCC1CN3CC1CCCC21)c1ccc([N+](=O)[O-])cc1 (stereo unspecified) | -12.8% (inactive) |
| COc1ccc(C)cc1N(CC(=O)NC(C)c1ccccc1)S(C)(=O)=O (stereo unspecified) | -0.711% (inactive) |
| COc1ccccc1CC(NC(C)=O)C(=O)NC1CCN(C(=O)Nc2ccccc2Cl)CC1 (stereo unspecified) | 0.952% (inactive) |

| Structure (SMILES) | inhibition |
| --- | --- |
| CCCCCCC(=O)Nc1nc(C)c(-c2csc(Nc3cccc(OC)c3)n2)s1 | 40.2% (active) |
| C=CCCC(=O)Nc1nc(C)c(-c2csc(Nc3ccc(Cl)cc3)n2)s1 | 1.48% (inactive) |
| Cc1c(Cl)cccc1NC(=O)CCC(=O)N/N=C/c1ccco1 | -6.83% (inactive) |
| CCN(c1ccccc1)S(=O)(=O)c1cccc(C(=O)NCc2ccccc2CN2CCOCC2)c1 | -2.56% (inactive) |
| COc1ccc2[nH]c(=O)c(-c3noc(-c4ccc(F)cc4)n3)cc2c1 | 64% (active) |
| CC(C)(C)NC(=O)C(c1ccco1)N(Cc1ccc2c(c1)OCO2)C(=O)Cn1nnc2ccccc21 (stereo unspecified) | 1.87% (inactive) |
| COc1ccc(S(=O)(=O)N2CCOCC2)c(C)c1C | 0.744% (inactive) |
| O=S1(=O)CCO[C@H]2Cc3ccccc3[C@H]2N1Cc1ccccc1 | -0.696% (inactive) |
| COc1ccc(CCNc2nc3ccc(C)cc3n3cnnc23)cc1OC | 2.61% (inactive) |
| CCOC(=O)C1=C(C)NC(C)=C(C(=O)OCC)C1C1=COCCO1 | -7.71% (inactive) |
| CCOc1ccc(C(=O)Nc2cccc(SC)c2)cc1 | -1.79% (inactive) |
| CCOc1ccc(C(=O)NCC(=O)N2CCN(c3ccc(C(F)(F)F)cn3)CC2)cc1 | -1.81% (inactive) |
| O=C(O)c1ccccc1OCc1ccccc1Cl | 1.06% (inactive) |
| COc1ccc(Br)cc1/C=N/Nc1ccc(S(=O)(=O)Nc2ccccc2C(=O)O)cc1[N+](=O)[O-] | 108% (active) |
| OCCC1CN(Cc2cnc(-c3ccccc3)s2)CCN1CCc1ccccc1 (stereo unspecified) | -2.45% (inactive) |
| COCCOC(=O)c1c(C)oc2cc(Br)c(OCC(N)=O)cc12 | -1.35% (inactive) |
| Cc1cc(C)cc(OCC(=O)Nc2cc(NC(=O)COc3cc(C)cc(C)c3)cc(C(=O)O)c2)c1 | 13.4% (inactive) |
| COCCNC(=S)Nc1cc(S(=O)(=O)N2CCOCC2)ccc1N1CCCCC1 | 1.91% (inactive) |
| CCc1nn(CC(=O)N2CCN(c3cc(C)ccc3C)CC2)c(=O)c2cc3occc3n12 | 2.09% (inactive) |
| Nc1ccc2nc3c(=O)[nH]c(=S)[nH]c3nc2c1 | 92.6% (active) |
| C=CCn1c(=S)[nH]c2scc(-c3ccco3)c2c1=O | 80.7% (active) |
| CCOc1cccc2c1OC1(CCCCC1)N1N=C(c3cccnc3)CC21 (stereo unspecified) | -1.86% (inactive) |

| Structure (SMILES) | inhibition |
| --- | --- |
| Cc1ccc2[nH]c3c(=O)n(Cc4ccccn4)cnc3c2c1 | 2.63% (inactive) |
| COc1ccc2[nH]c3c(C)c4cc[n+](C)cc4c(C)c3c2c1 | 61.3% (active) |
| O=C(Nc1ccccc1)c1ccccc1Br | 41.9% (active) |
| CCOc1ccc2[nH]c(=S)sc2c1 | 6.23% (inactive) |
| CC1CCCC(NC(=O)CSc2nccn2C)C1C (stereo unspecified) | -1.19% (inactive) |
| CCCCNC(=O)Nc1c(C)cc(SC#N)cc1C | -6.49% (inactive) |
| O=C(Cn1nnc(-c2ccccc2)n1)N/N=C/c1ccc(-c2ccc(Cl)cc2)o1 | 7.31% (inactive) |
| N#C/C(=C/c1cccc([N+](=O)[O-])c1)c1nnc2n1CCCCC2 | -13.1% (inactive) |
| CCOC(=O)Cn1c2c(c(-c3ccccc3OC)cc1=O)CCCC2 | -0.83% (inactive) |
| C/C=C\C=C\C(=O)N1CC2(CC(c3cccc(NC(=O)/C(C)=C\C)c3)=NO2)C[C@H]1C(N)=O (stereo partly specified) | -1.81% (inactive) |
| O=C(CSc1cccc[n+]1[O-])NCCCc1ccccc1 | -1.78% (inactive) |
| COc1cccc(NC(=O)C(Sc2nc3ccccc3c(=O)n2CC(C)C)c2ccccc2)c1 (stereo unspecified) | 1.55% (inactive) |
| O=C(O)c1ccc(S(=O)(=O)c2ccccc2)s1 | 2.5% (inactive) |
| O=c1ccc2c(-c3ccccc3S(=O)(=O)O)c3ccc(O)c(O)c3oc-2c1O | 48.2% (active) |
| Nc1ccc2[nH]c(=S)sc2c1 | 65% (active) |
| Nc1c(Cl)cc(S(N)(=O)=O)cc1S(N)(=O)=O | -2.85% (inactive) |
| C=CC1=C(C(=O)O)N2C(=O)[C@@H](NC(=O)/C(=N/OCC(=O)O)c3csc(N)n3)[C@H]2SC1 | 121% (active) |
| O=C(Nc1ccc(C2CC2(Cl)Cl)cc1)c1cccc([N+](=O)[O-])c1 (stereo unspecified) | -19.7% (inactive) |
| O=C(Cn1c(=O)n(Cc2ccco2)c(=O)c2ccccc21)NCC1CCCO1 (stereo unspecified) | 4.85% (inactive) |
| O=C(c1cccs1)N1CCC(c2nc3ccccc3s2)CC1 | -0.383% (inactive) |
| Cc1ccc(S(=O)(=O)N2CCN(C(=O)Cn3c(=O)cnc4ccccc43)CC2)c(C)c1 | -18.5% (inactive) |
| COc1ccccc1CNC(=O)Cn1cc2c(n1)CCCC2 | -1.54% (inactive) |

| Structure (SMILES) | inhibition |
| --- | --- |
| Cc1cc(C)n2nc(C(=O)OC(C)C(=O)c3cc(C)c(C)cc3C)nc2n1 (stereo unspecified) | 1.78% (inactive) |
| COc1ccc(-c2nnc(SC(=O)N3c4ccccc4Sc4ccccc43)o2)cc1 | -3.37% (inactive) |
| COC(=O)c1cccc(NC(=O)CN2CCC(NC(=O)c3cc(OC)c(OC)c(OC)c3)CC2)c1 | 4.74% (inactive) |
| C=CC(=O)Nc1ccc(Nc2ccnc(Nc3ccc(N4CCN(C)CC4)cc3)n2)cc1 | 88.3% (active) |
| COc1ccc(OCCCC(=O)Nc2nnc(C3CCCO3)s2)cc1 (stereo unspecified) | 0.167% (inactive) |
| CC(=O)Nc1ccc(S(=O)(=O)N2CCC(C(=O)N[C@@H](Cc3ccccc3)C(=O)O)CC2)cc1 | 0.0701% (inactive) |
| C/C(CC(=O)NC(C)c1ccccc1)=N\NC(N)=S (stereo unspecified) | -2.76% (inactive) |
| O=C(NCC1CCCO1)C1CCN(C2CCN(C(=O)C3CCCCC3)CC2)CC1 (stereo unspecified) | 2.09% (inactive) |
| COc1ccc(C)cc1NC(=O)NCCCCc1ccccc1 | 3.9% (inactive) |
| COc1ccccc1CNS(=O)(=O)c1cc(C(=O)NCc2ccccn2)c(Cl)cc1Cl | -1.08% (inactive) |
| CN(Cc1ccco1)S(=O)(=O)c1nnc(NC(=O)c2ccccc2)s1 | 6.06% (inactive) |
| COc1ccccc1NC(=O)C1=C(C)Nc2nnnn2C1c1cccc(Br)c1 (stereo unspecified) | 43.5% (active) |
| CN(C(=O)COC(=O)c1cc(-c2ccco2)nc2ccccc12)C1CCS(=O)(=O)C1 (stereo unspecified) | 105% (active) |
| O=C(c1ccc2c(c1)OCCO2)C1CCN(S(=O)(=O)c2cccc(F)c2)CC1 | -0.625% (inactive) |
| CCOc1ccc(N(CC(=O)NCC2CCCO2)S(=O)(=O)c2ccc(C)cc2)cc1 (stereo unspecified) | 6.75% (inactive) |
| CCCCn1c(N)c(N(CC(C)C)C(=O)C2CSC3(C)CCC(=O)N23)c(=O)[nH]c1=O (stereo unspecified) | 2.07% (inactive) |
| COc1ccc(C(=O)NCc2ccccc2C)cc1S(=O)(=O)NC1CCCC1 | 0.24% (inactive) |
| C=C(C)C(=O)Nc1cccc(C2=NOC3(C2)C[C@H](C(N)=O)N(C(=O)C(c2ccccc2)c2ccccc2)C3)c1 (stereo partly specified) | 61.6% (active) |
| CCn1ncc(Br)c1C(=O)Nc1cc(C)ccc1F | 1.78% (inactive) |
| CC(=O)Nc1cc(-c2ccc(N3CCN(C)CC3)cc2)cn2c(-c3ccc(F)cc3)cnc12 | -43.3% (inactive) |
